Bioassay records from PubChem.
FLuc modulator: counter-screen for miR-21 project: firefly luciferase inhibitors or activators; Potency, µM (series often up to 57.5 µM), without a hit: at the highest dose activity change, negative = inhibition, usual class: inhibitors; 360,000 compounds, 6.9% hits; P08659; purified FLuc, Km substrates, luminescence inhibition;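 further: plate controls were vehicle for no effect and reference inhibitor for full effect; nearly all actives have a fitted effect of over 55% in size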
Target sequence (P08659 whole entry, looked up): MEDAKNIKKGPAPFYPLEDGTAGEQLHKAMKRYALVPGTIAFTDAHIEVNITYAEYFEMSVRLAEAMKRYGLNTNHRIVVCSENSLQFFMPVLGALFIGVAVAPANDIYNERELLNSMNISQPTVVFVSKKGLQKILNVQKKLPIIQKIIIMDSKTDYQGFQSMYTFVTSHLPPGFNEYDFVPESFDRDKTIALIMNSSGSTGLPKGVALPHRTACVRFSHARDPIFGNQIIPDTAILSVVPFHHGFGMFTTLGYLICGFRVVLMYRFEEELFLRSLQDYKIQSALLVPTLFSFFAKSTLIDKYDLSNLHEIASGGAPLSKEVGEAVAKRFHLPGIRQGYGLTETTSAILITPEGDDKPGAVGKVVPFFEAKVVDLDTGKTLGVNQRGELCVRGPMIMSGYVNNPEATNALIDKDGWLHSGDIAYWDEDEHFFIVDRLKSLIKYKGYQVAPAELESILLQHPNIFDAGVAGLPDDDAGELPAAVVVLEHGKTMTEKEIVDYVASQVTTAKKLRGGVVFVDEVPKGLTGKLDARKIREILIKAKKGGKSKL
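Purified P. pyralis luciferase, 10 nM final, with Km-level 10 uM D-luciferin and 10 uM ATP in 50 mM Tris acetate pH 7.5, 10 mM Mg acetate, 0.01% Tween-20, 0.05% BSA; 6-point qHTS titration about 60 µM downward; luminescence read.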
SMN2 splice enh: increases expression of the SMN2 splice variant | AID 1458 | 210,000 compounds, 2.8% hits | HEK293 SMN2-luciferase splicing reporter, luminescence, 30-36 h | Potency, µM (highest dose often 46.1 µM), for inactives: at the top dose activity change, positive = activation, actives largely listed as activators; further: % of control where 0% means no effect; nearly all actives have a fitted effect of over 55% in size
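HEK293 cells carry an SMN2 minigene-luciferase reporter in which exon 7 inclusion puts luciferase in frame. Cells were seeded at 2000 cells/well, attached for 10-12 hours, then exposed to compounds for 30-36 hours at 37C before ONE-Glo luminescence.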
NPC1 promoter act: activates the NPC1 promoter; AID 485313; Potency, µM (top dose mostly 9.22 µM), inactives show at the highest dose activation, usual class: activators; 320,000 compounds, 2.4% hits; Huh7 NPC1 promoter luciferase reporter, 24 h; further: % of control where 0% means no effect; nearly all actives have a fitted effect of over 60% in size
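Huh7 cells stably carrying NPC1 promoter–luciferase, plated in Opti-MEM with 10% FBS for 2 h, were exposed to compound in DMSO for 24 h at 37 °C; luciferase reagent was added for 10 min and luminescence read.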
ELG1 genotoxic: induces genotoxicity in HEK293T cells with luciferase-tagged ELG1. HEK293T ELG1-luciferase reporter, luminescence, 16 h. 330,000 compounds, 1.3% hits. AID 504466. Potency, µM (titrated, usually from 46 µM), for the others: at the top dose activity change, positive = activation, most hits filed as activators; further: % of control where 0% means no effect; nearly all actives have a fitted effect of over 60% in size
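ELG1-luciferase HEK293T cells, 2,000/well; compound pinned in; 16 hr, 37 °C, 5% CO2; ONE-Glo, 30 min RT; luminescence on CCD imager.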
Rab9 promoter act: activators of Rab9 promoter. Huh7 Rab9 promoter-luciferase reporter, luminescence, 24 h. Potency, µM (titrated, usually from 9.22 µM), for inactives: at the top dose activation, negative = inhibition, actives largely listed as activators. 320,000 compounds, 2.8% hits; further: % of control where 0% means no effect; nearly all actives have a fitted effect of over 60% in size
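Quantitative HTS format; Huh7 Rab9-luciferase reporter cells (1500/well) receive compound 2 h post-plating, incubate 24 h at 37 °C, then get luciferase reagent for 10 min before luminescence reading.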
ELG1 DNA repair: blocks ELG1-dependent DNA repair in HEK293T cells | HEK293T ELG1-luciferase reporter, luminescence, 16 h; DNA damage induced by 5-fluorouridine | Potency, µM (titrated, usually from 46.1 µM), for inactives: top-dose activity change, negative = inhibition, actives largely listed as inhibitors | 330,000 compounds, 2.3% hits | AID 504467; further: on the % scale 0 is the no-effect control and ±100 the full control effect; nearly all actives have a fitted effect of over 55% in size
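DMSO vehicle served as the neutral condition. Each well held 2,000 cells given 5-fluorouridine plus compound; after 16 hr at 37 °C/5% CO2, ONE-Glo was added and luciferase measured 30 min later.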
Starred values were filed as active, the others as inactive; u = inconclusive; x = no result given; [ ] = remark or other dose. Compounds with a hit are over-represented: about 9.4% of the library has one in this group of screens. The call rests on the fitted dose curve; in most records, active means well fitted curve in the direction sought with a large enough effect; inconclusive means small, poorly fitted or top-dose-only effect, or another doubt; inactive means no such curve, though single readings can be large; an effect the other way counts as inactive or inconclusive. Potency means the concentration at half of the fitted maximal effect.

SMILES | FLuc modulator | SMN2 splice enh | NPC1 promoter act | ELG1 genotoxic | Rab9 promoter act | ELG1 DNA repair
CC1=C(C(=O)Nc2ccccc2)C(c2cccc(O)c2)n2nc(-c3ccccc3Cl)nc2N1 (centres undefined) | -20% | 16% | x | x | x | x
CCOC(=O)CSc1nc2ccccc2c(=O)n1NC(=O)c1ccccc1 | u | 16µM* | u | u | 3.5µM* | u
Cc1nc2cc(NC(=O)NCCC3=CCCCC3)ccc2o1 | 12µM* | x | 4µM* | 15µM* | 3.5µM* | u
O=C(CN1CCN(S(=O)(=O)N2CCOCC2)CC1)Nc1cc(Cl)ccc1Cl | 0% | x | -4% | -24% | 0% | 21µM*
O=C(Nc1cccnc1)c1ccc(Cl)c(S(=O)(=O)N2CCc3ccccc32)c1 | -3% | -65% | -8% | -21% | -11% | 13µM*
Cc1cccc(N=Nc2cnc(N)s2)c1 | 6µM* | x | 3.2µM* | u | 3.2µM* | u
Cn1c(=NC(=O)CCl)sc2ccccc21 | -14% | -80% | -46% | u | -51% | u
O=C(CSc1ccccc1)Nc1ccc2c(c1)OCO2 | 17µM* | x | u | u | u | u
CCC[C@@H]1C[C@@]1(CCC)C(NC(=O)c1ccccc1)c1cccc(Cl)c1 (some centres undefined) | x | -15% | x | x | x | x
O=C(COC(=O)c1cc2ccccc2o1)c1ccccc1 | 6µM* | -7% | -2% | u | -2% | 16%
N=c1ccn2c(n1)O[C@H]1[C@@H](O)[C@@H](CO)O[C@H]12 | x | -36% | x | x | x | x
CC(C)c1ccc(OCC(=O)Nc2ccc(S(=O)(=O)Nc3ccccn3)cc2)cc1 | u | x | 3% | -2% | 0% | -3%
O=C(c1ccc(F)cc1)n1ccc(-c2cnc(-c3ccccc3)s2)n1 | u | 13µM* | 1µM* | 0.82µM* | 0.71µM* | u
CC(=O)N1CC=CC1(C)C(=O)NCC1CC1 (centres undefined) | x | 11µM* | x | x | x | x
COc1cccc(C2=NC(C)(C)NC(c3ccccc3O)C2)c1 (centres undefined) | 8.5µM* | -4% | -2% | 1% | 3% | u
COc1cccc(CN2CCSCC2)c1 | 5% | 0% | -4% | 0% | -2% | 0%
CN(C)C(=O)c1cc(C(=O)c2ccc(Cl)cc2Cl)c[nH]1 | 15µM* | x | u | 15% | u | u
CCOc1ccc(-n2ccn3c(CC(C)CC(=O)O)nnc3c2=O)cc1 (centres undefined) | 0% | -7% | x | x | x | x
Cc1nnc(NC(=O)c2ccc(Br)cc2)s1 | 2.7µM* | u | u | u | 3.2µM* | u
O=C(N/N=C/c1ccc([N+](=O)[O-])s1)c1ccccc1 | -15% | -45% | -11% | -7% | -23% | u
O=C(CN1C(=O)c2cccnc2Oc2ccc(Cl)cc21)Nc1cccc(C(F)(F)F)c1 | 1% | x | x | x | x | x
Cc1ccc(CNC(=O)C2CCN(c3nc4ccccc4n(C)c3=O)CC2)cc1 | 1% | -1% | x | x | x | x
CCCCN=c1scc(-c2ccc3c(c2)NC(=O)CO3)n1N=C1CCCC1 | 4% | -58% | -3% | -12% | -3% | 23µM*
COc1cccc(NC(=O)CSc2nnc(COc3ccc4c(c3)CCCC4)o2)c1 | 21µM* | 1% | 12% | -1% | 1% | -13%
Cc1cccnc1Nc1nc(-c2ccccc2)cs1 | 1.9µM* | x | 3.2µM* | 2.6µM* | 3.5µM* | u
SMILES | FLuc modulator | SMN2 splice enh | NPC1 promoter act | ELG1 genotoxic | Rab9 promoter act | ELG1 DNA repair
COc1ccc(-c2cc3ccc(O)c(CN4CCCC4)c3oc2=O)cc1OC | 15µM* | x | x | x | x | x
COc1ccc(OCCSc2ncnc3nc[nH]c23)cc1 | 17µM* | -18% | u | u | u | -1%
O=C(NNC(=O)c1ccc(Cl)cc1Cl)c1csc(-c2cccnc2)n1 | 5.4µM* | x | 25% | 3% | 17% | 0%
CCc1cccc(C)c1NC(=O)CN1C(=O)C2(SCC(=O)N2c2cccc(F)c2)c2ccccc21 (centres undefined) | -7% | x | x | x | x | x
CN1CCN(c2nc3c(c(=O)n(C)c(=O)n3C)n2C)CC1 | x | -5%[9.22 µM] | x | x | x | x
O=C(Nc1ccc(OCC(=O)N2CCOCC2)cc1)Nc1cccc(Cl)c1 | 12µM* | x | 9% | -2% | 4% | -2%
COc1ccc(C)cc1NC(=O)NC(C)c1c(-n2cccc2)sc(C)c1C (centres undefined) | -9% | -20% | x | x | x | x
CNC(=O)c1cc2cccc(OC)c2oc1=O | 4% | 24% | 0% | 9% | -3% | 5%
COc1ccc2nc(/N=C/c3c(C)[nH]n(-c4ccc(C)cc4)c3=O)sc2c1 | 7.6µM* | u | 11% | 4% | 22% | u
Cc1nc(N2CCCC2)c2c(C(=O)N3CCN(c4cc(Cl)ccc4C)CC3)c(C)oc2n1 | -10% | x | x | x | x | x
O=C(COc1ccccc1)NNc1nc2c(F)cc(F)cc2s1 | -10% | 4% | -2% | -2% | 9% | 7%
Cc1cc(C)c(NC(=O)C(C)n2nc(-c3ccc(C)c(C)c3)ccc2=O)c(C)c1 (centres undefined) | 6% | x | x | x | x | x
COc1ccc(-c2c(C)c3ccc(O)c(CN4CCCC(C)C4)c3oc2=O)cc1OC (centres undefined) | -5% | x | x | x | x | x
Cc1nc2ccc(S(=O)(=O)NC(CC(C)C)C(=O)N3CCN(c4ccc(F)cc4)CC3)cc2s1 (centres undefined) | -4% | -7% | x | x | x | x
Cc1cc(C)cc(NC(=O)NC(C)C2CCCO2)c1 (centres undefined) | u | x | -1% | 0% | -1% | 12%
O=S(=O)(c1cc(Br)ccc1Br)N1CCCCCC1 | -5% | x | -6% | -1% | -3% | 14%
Cc1ccc(Cl)cc1NC(=O)c1oc2c(c1C)-c1[nH]ncc1CC2 | -2% | x | x | x | x | x
CSc1ncc(C(=O)N2CCN(c3ccc(Cl)cc3)CC2)c(C)n1 | -3% | x | x | x | x | x
NS(=O)(=O)c1ccc(N/N=C/c2cn(-c3ccccc3)nc2-c2cccs2)cc1 | 11µM* | x | 4% | -1% | 11% | 0%
O=C(NNC(=O)c1cc(-c2ccncc2)nc2ccccc12)Nc1ccc(F)cc1 | u | x | 7% | -10% | 12% | -12%
N/C(Cc1ccc(Cl)cc1Cl)=N\OC(=O)c1ccccc1 | -19% | -4% | 0% | 0% | 2% | -12%
